Measurements from PubChem BioAssay (NCI).
The panel holds about 79,000 compounds, 15% with a hit somewhere; the sample as a whole holds those more often. Activity calls are given as the source filed them. Cut-off read from the data, not from the text of the source: active = growth inhibition above about 70%; inactive = the rest.

Legend:
[1] = NCI Yeast Anticancer Drug Screen. Data for the rad50 strain (AID 155);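 note: 0% = growth of vehicle-only cultures of the same strain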; settings: S. cerevisiae rad50 strain growth inhibition; at 50.0 µM; active compounds read high
Procedure, shortened: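 Readout: growth inhibition relative to vehicle-treated cultures. Compound exposure was carried out in a genetically defined yeast strain deficient in DNA damage repair.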

[2] = NCI Yeast Anticancer Drug Screen. Data for the mec2-1 strain (AID 157); settings: S. cerevisiae mec2-1 strain, at 50.0 µM, active compounds read high
Procedure, shortened: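 Yeast mec2-1 mutant treated with compound. Readout: growth inhibition vs vehicle controls.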

[3] = NCI Yeast Anticancer Drug Screen. Data for the sgs1 mgt1 strain (AID 161);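 note: 0% = growth of cultures given vehicle only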; settings: S. cerevisiae sgs1 mgt1 strain, at 50.0 µM, active compounds read high
Procedure, shortened: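 Mutant yeast exposed to compound; growth scored against vehicle-only wells.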

[4] = NCI Yeast Anticancer Drug Screen. Data for the cln2 rad14 strain (AID 165);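 note: 0% = growth equal to vehicle treated cultures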; settings: S. cerevisiae cln2 rad14 strain, at 50.0 µM, active compounds read high
Procedure, shortened: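 cln2 rad14 yeast strain; compound exposure; growth inhibition read vs vehicle controls.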

[5] = NCI Yeast Anticancer Drug Screen. Data for the bub3 strain (AID 167); settings: S. cerevisiae bub3 mutant strain, at 50.0 µM, active compounds read high
Procedure, shortened: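 Readout: yeast growth inhibition, expressed relative to vehicle-only wells. The test organism is a mutant strain from a panel with lesions in DNA repair or checkpoint genes.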

[6] = NCI Yeast Anticancer Drug Screen. Data for the mlh1 rad18 strain (AID 175); settings: S. cerevisiae mlh1 rad18 strain growth inhibition; at 50.0 µM; active compounds read high
Procedure, shortened: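 Yeast w/ defined DNA-repair lesions; compound exposure; growth vs vehicle controls → % inhibition.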

Measured: growth inhibition

Clc1ncc(-c2ccccc2)nc1Cl
inactive: [1] 49.5% | [2] 11.4% | [3] 0.6% | [4] 1.25% | [5] 1.75% | [6] 14.9%

C[CH2][Ge]([CH2]C)[CH2]C.C[CH2][Ge]([CH2]C)[CH2]C
inactive: [1] 6.5% | [2] 0.35% | [3] -2.45% | [4] -25.4% | [5] 0.9% | [6] -3%

CCCCCCCCCCCCCCCCCC(=O)N/N=C/c1cc(OC)ccc1OC
inactive: [1] 1.55% | [2] 0.05% | [3] -0.05% | [4] -25.2% | [5] -0.6% | [6] -28.9%

S=C(NCc1cccnc1)Nc1ccc(Cl)c(Cl)c1
inactive: [1] 26.8% | [2] 13.3% | [3] 27.9% | [4] 5.85% | [5] 27.6% | [6] 13.7%

CC(C)(C)N1CCC(=O)C1=O
inactive: [1] 23.8% | [2] 22.9% | [3] 1.85% | [4] 7.85% | [5] 5.85% | [6] 17.8%

O=P(CCC(O)c1ccccc1)(c1ccccc1)c1ccccc1 (configuration not stated)
inactive: [1] -7.45% | [2] 5.65% | [3] -0.65% | [4] 0.5% | [5] -9.6% | [6] 9.8%

Fc1c(F)c(-c2c(F)c(F)c(Br)c(F)c2F)c(F)c(F)c1Br
inactive: [1] 2.5% | [2] -14.6% | [3] -7.45% | [4] 6.15% | [5] 20.6% | [6] -0.65%

Cc1ccc(S/C=C/C(=O)Nc2ccccc2)cc1
inactive: [1] -10.8% | [2] 13.4% | [3] 7.1% | [4] 43.1% | [5] 2.85% | [6] 5.6%

Cc1cc(N=[N+]=[N-])c2cc3c(cc2n1)OCO3
inactive: [1] -32.2% | [2] -7.5% | [3] -0.4% | [4] -39% | [5] 5.65% | [6] 14%

C=C1C(=O)OC2CCC(O)C12 (configuration not stated)
inactive: [1] 6.95% | [2] 5.15% | [3] 1.2% | [4] -30.6% | [5] -1.2% | [6] 11.7%

COc1cccc(/C=C2\C(=O)N(C(=O)Cc3ccccc3)N=C2C)c1
inactive: [1] 4.3% | [2] -30.2% | [3] -34.8% | [4] -0.45% | [5] -14.8% | [6] -24.1%

CCCCCCC1OCCC(C)O1 (configuration not stated)
inactive: [1] 7.6% | [2] 5.95% | [3] 16.9% | [4] -10.3% | [5] -22.4% | [6] 12.9%

O=C(Oc1ccc2ccccc2c1)c1ccccc1
inactive: [1] 28.4% | [2] 4.4% | [3] 28.4% | [4] 21.9% | [5] 2.7% | [6] 10.1%

CCn1c(C)cc(=NC(=O)c2ccccc2O)n1-c1ccccc1
inactive: [1] 4.45% | [2] 9.8% | [3] 25.6% | [4] 11.5% | [5] 21% | [6] 16.7%

CCOC(=O)C(C)N1CCCCCC1 (configuration not stated)
inactive: [1] -28.8% | [2] -30.4% | [3] -17.8% | [4] -28.5% | [5] -8.25% | [6] -10.8%

C=CCCCCCCCCC(=O)Nc1cc2c3c(c1)CCCN3CCC2
inactive: [1] 6.95% | [2] 8.75% | [3] 1.1% | [4] -13.8% | [5] 10.6% | [6] 20.9%

COc1cccc2c(C(=O)O)cc(-c3ccc(Cl)cc3)nc12
inactive: [1] 7.85% | [2] 0.75% | [3] 19.1% | [4] 15.2% | [5] 6.9% | [6] 15.9%

Cc1cc(=O)oc2cc(OC(=O)Nc3ccc(F)c([N+](=O)[O-])c3)ccc12
inactive: [1] 7.85% | [2] 45.2% | [3] 27.1% | [4] -11.8% | [5] 53.9% | [6] 12.5%

Cc1c(O)c(=O)ccn1CCN
inactive: [1] 5.65% | [2] -8.35% | [3] 2.6% | [4] -34% | [5] -9.7% | [6] 5.8%

O=C1C(Cl)N(c2ccc([N+](=O)[O-])cc2)C1c1c[nH]c2ccccc12 (configuration not stated)
inactive: [1] -4.2% | [2] -38.6% | [3] -0.3% | [4] 8.75% | [5] 19.2% | [6] -31.4%

C=CCOCC(COC(=O)CCCCCCCCCCCCCCCCC)OCC=C (configuration not stated)
inactive: [1] -8.85% | [2] -2.85% | [3] -0.25% | [4] 18.9% | [5] -16.8% | [6] 6.5%

CCOC(=O)N1CCN(C(=S)N/N=C(\C)c2cnccn2)CC1
active: [1] 99.3% | [2] 99.5% | [3] 99.5% | [4] 99.5% | [5] 99.5% | [6] 99.3%

COc1cccc2c1CCC(=O)C2
inactive: [1] -31.7% | [2] -44.8% | [3] -35.1% | [4] 8% | [5] -44.8% | [6] -18.3%

CS(=O)(=O)N1COC(=O)[C@@H]1c1ccccc1
inactive: [1] 1.25% | [2] 25.4% | [3] 7% | [4] -3% | [5] 11.2% | [6] 3.05%

O=C(Nc1ccc(Cl)c(C(F)(F)F)c1)C(=O)c1c(O)c2ccccc2oc1=O
inactive: [1] 9.85% | [2] 4.7% | [3] -11.7% | [4] -38.5% | [5] -19.1% | [6] 5.3%

C=CCOCn1ccc(N)nc1=O
inactive: [1] -3.3% | [2] -0.55% | [3] 1.8% | [4] 7% | [5] -6.05% | [6] -2.95%

O=C(O)CS(=O)(=O)Cc1ccccc1
inactive: [1] -12.7% | [2] -9.85% | [3] -9.25% | [4] -60.6% | [5] -7.9% | [6] -6.5%

NS(=O)(=O)c1ccc(N2C(=O)C3C(C2=O)C2(Cl)C(Cl)=C(Cl)C3(Cl)C2(Cl)Cl)cc1 (configuration not stated)
inactive: [1] -6.4% | [2] -6.95% | [3] 3.25% | [4] 15.1% | [5] -4.7% | [6] 20.6%

COc1cccc(C2=CCCCCC2)c1OC
inactive: [1] 1.15% | [2] -12.8% | [3] -9.45% | [4] -23% | [5] -15.9% | [6] 4.3%

CC1(C)C2CCC1(C)C(NC(=O)COCCOCC(N)=O)C2 (configuration not stated)
inactive: [1] -45% | [2] -53.1% | [3] -52.6% | [4] -2.55% | [5] -54.9% | [6] -67.3%

CC(C)=CC1CC(=O)C1(C)Sc1ccccc1 (configuration not stated)
inactive: [1] 26.9% | [2] -1.5% | [3] 24.2% | [4] 12.9% | [5] 4.7% | [6] 2.95%

O=C(O)CCNCCO
inactive: [1] -3.5% | [2] 13.4% | [3] 5.1% | [4] -18.6% | [5] 20.1% | [6] 2.45%

CC(=O)N1c2ccccc2C2=NN(C)C(=N)SC21 (configuration not stated)
inactive: [1] -27.6% | [2] -5.7% | [3] -27.3% | [4] -7.65% | [5] -5.2% | [6] 1.65%

CCCCCC/C=C1\CCC(CN(C)C)C1=O (configuration not stated)
active: [1] 79.4% | [2] 93.2% | [3] 91.1% | [4] 89.8% | [5] 90.7% | [6] 91.4%

O=c1[nH]c2nc3ccccc3c(=O)n2/c1=C/c1ccco1
inactive: [1] 30.2% | [2] 16.8% | [3] 5.5% | [4] 20.2% | [5] 23.1% | [6] 3.95%

CS(=O)(=O)CC(=O)c1ccc(O)cc1O
inactive: [1] 4.55% | [2] 3.55% | [3] -0.6% | [4] -43.2% | [5] -13.1% | [6] -7%

O=C(c1ccccc1)N1C(=S)N=C(Nc2ccccc2)C1=Nc1ccccc1
inactive: [1] -15.8% | [2] -27.1% | [3] -9.8% | [4] -30.3% | [5] -20.9% | [6] -35.9%
